The results in this text go back to PubChem BioAssay.

In assay [1] the test system is PRMT1 (protein arginine N-methyltransferase 1). Put plainly: PRMT1 binders on small-molecule microarrays, primary screen, biochemical, small-molecule microarray, 635 nm fluorescence (AID 1088).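 Also: binding of Prmt1 protein to compounds spotted on small-molecule microarray slides.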 The following applies: small-molecule microarray binding, higher = more signal.
Assay [2] is described as follows: yeast growth modulation, basal conditions, primary screen, YJM789 clinical isolate, OD600, 24 h (AID 1089).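 Also: growth of clinical yeast isolate S. cerevisiae YJM 789 seeded 1000 cells per well; test concentration not given here.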 The following applies: S. cerevisiae YJM789 growth, higher = more signal, called active from +8 up or from −8 down.
Assay [3] can be described thus: fission yeast growth modulation, primary screen, strain 972, OD600, 24 h, no modulator (AID 1090).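 Also: basal condition with compound alone and no growth modifier present; test concentration not given here.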 The following applies: S. pombe 972 growth, higher = more signal, called active from +8 up or from −8 down.
The nature of assay [4]: S. cerevisiae growth modulation with rapamycin, primary screen, strain BY4716, OD600, 96 h (AID 1091). Also: test concentration not given here. The following applies: higher = more signal, called active from +8 up or from −8 down.
The target of assay [5] is Torsin-1A-interacting protein 2 (Homo sapiens) (UniProt Q8NFQ8). Briefly: LULL1 binders on small-molecule microarray, primary screen, cell lysate, human LULL1 lysate, 635/667 nm fluorescence (AID 1092).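 Also: probe is lysate of COS7 cells overexpressing human LULL1; score merges per-feature 667 nm fluorescence with signal-to-noise.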 The following applies: hLULL1 lysate binding, 635 nm fluorescence, higher = more signal.
Assay [6] is described as follows: E. coli growth modulation, two-sided OD650, primary screen, E. coli filamentation project, strain DRC41, 24 h (AID 1093).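 Also: MC1000 strain lacking acrAB efflux and sulA so SOS filamentation is blocked; test concentration not given here.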 The following applies: OD650, 24 h, higher = more signal, called active from +8 up or from −8 down.
Assay [7] is described as follows: small-molecule microarray binders of probe aLefty2, primary screen, biochemical, biotinylated probe, 635/667 nm fluorescence (AID 1094).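 Also: score merges spot fluorescence near 667 nm with spot signal-to-noise ratio.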 Conditions: higher = more signal.
In assay [8] the test system is Noggin (protein binding on small-molecule microarray). Briefly: Noggin binders on small-molecule microarray, primary screen, biochemical, 635/667 nm fluorescence (AID 1095).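 Also: score merges 667 nm feature fluorescence with signal to noise over triplicate slides.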 The following applies: 635 nm fluorescence, higher = more signal.
Assay [9] concerns the target Neurogenic locus notch homolog protein 3 (Homo sapiens) (UniProt Q9UM47). Put plainly: NOTCH3 binders on small-molecule microarray, primary screen, biochemical, 635/667 nm fluorescence (AID 1096). The following applies: NOTCH3 binding, 635 nm fluorescence, higher = more signal.
Assay [10] can be described thus: small-molecule microarray binders of probe aEGFR, primary screen, biochemical, biotinylated probe, 635/667 nm fluorescence (AID 1097).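 Also: probe is a biotinylated anti-EGFR antibody binding compounds printed on slides; score combines fluorescence near 667 nm and signal to noise of each spot.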 Conditions: higher = more signal.
Assay [11] relates to Plasmodium falciparum Sir2 (PF13_0152, Sir2A). Put plainly: pfSir2 binders on small-molecule microarrays, primary screen, biochemical, small-molecule microarray, 635 nm fluorescence (AID 1098).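 Also: score merges spot fluorescence intensity with its signal-to-noise ratio.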 Conditions: small-molecule microarray binding, fluorescence 635 nm; higher = more signal.
The nature of assay [12]: small-molecule microarray binders of probe aDKK1, primary screen, biochemical, biotinylated probe, 635/667 nm fluorescence (AID 1099).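 Also: score merges 667nm spot fluorescence with signal to noise across triplicate slides; reference of the scale not given here.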 The following applies: higher = more signal.
Assay [13] is described as follows: small-molecule microarray binders of probe aCHRDL2, primary screen, biochemical, biotinylated probe, 635/667 nm fluorescence (AID 1100). Conditions: higher = more signal.
Assay [14] in a line: splicing luciferase reporter signal modulators, primary screen, spliceosome inhibition project, cell-based, HEK293, splice +/- reporter (AID 1101).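 Also: HEK293 cells carrying a splicing-competent luciferase reporter gene; test concentration not given here.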 The following applies: luminescence, 24 h, higher = more signal, called active from +8 up or from −8 down. A general note: A reporter such as luciferase makes a cellular process visible.
The target in assay [15] is Fibroblast growth factor 10 (Homo sapiens) (UniProt O15520). Briefly: FGF10 binders on small-molecule microarrays, primary screen, biochemical, small-molecule microarray, 635 nm fluorescence (AID 1102). The following applies: FGF10 binding, fluorescence 635 nm, higher = more signal.
In assay [16] the test system is glycogen synthase kinase-3 (GSK3A per assay name; protocol says GSK3B). Put plainly: GSK3 binders on small-molecule microarrays, primary screen, biochemical, small-molecule microarray, 635 nm fluorescence, GSK3A (AID 1103). Also: the record names both GSK3A and GSK3B. The following applies: small-molecule microarray binding, fluorescence 635 nm; higher = more signal.
For assay [17], the target named is Epidermal growth factor receptor (Homo sapiens) (UniProt P00533). Briefly: EGFR binders on small-molecule microarrays, primary screen, biochemical, small-molecule microarray, 635 nm fluorescence (AID 1104).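 Also: score merges 667 nm emission intensity with spot signal to noise over triplicate slides.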 The following applies: EGFR binding, higher = more signal.
For assay [18], the target named is Follistatin-related protein 3 (Homo sapiens) (UniProt O95633). Briefly: FSTL3 binders on small-molecule microarrays, primary screen, biochemical, small-molecule microarray, 635 nm fluorescence (AID 1105).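 Also: score merges emission near 667 nm and signal to noise per printed spot across three slides.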 The following applies: FSTL3 binding, higher = more signal.
The target of assay [19] is Dickkopf-related protein 1 (Homo sapiens) (UniProt O94907). Briefly: DKK1 binders on small-molecule microarrays, primary screen, biochemical, small-molecule microarray, 635 nm fluorescence scan (AID 1106).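 Also: score merges emission near 667 nm with signal to noise over three replicate slides.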 Conditions: DKK1 binding, higher = more signal.
The subject of assay [20] is Inhibin beta A chain (activin A). Briefly: INHBA (activin A) binders on microarrays, primary screen, biochemical, small-molecule microarray, 635 nm fluorescence scan (AID 1107).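 Also: mouse activin A protein probed at 4.33 µg/mL on printed slides; score merges bound-protein fluorescence near 667 nm with spot signal-to-noise.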 Conditions: small-molecule microarray binding, higher = more signal.

Each structure is given as a SMILES string. Calls of active or inactive are those of the source.

Fibroblast growth factor 10 (Homo sapiens), sequence (O15520 whole entry, looked up): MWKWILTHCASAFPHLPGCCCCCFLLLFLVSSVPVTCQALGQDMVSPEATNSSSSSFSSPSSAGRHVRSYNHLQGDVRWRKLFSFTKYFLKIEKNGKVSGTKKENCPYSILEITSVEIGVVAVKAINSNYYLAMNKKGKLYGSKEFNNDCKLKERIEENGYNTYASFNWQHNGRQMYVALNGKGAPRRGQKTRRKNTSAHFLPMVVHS
Epidermal growth factor receptor (Homo sapiens), sequence (P00533 whole entry, looked up): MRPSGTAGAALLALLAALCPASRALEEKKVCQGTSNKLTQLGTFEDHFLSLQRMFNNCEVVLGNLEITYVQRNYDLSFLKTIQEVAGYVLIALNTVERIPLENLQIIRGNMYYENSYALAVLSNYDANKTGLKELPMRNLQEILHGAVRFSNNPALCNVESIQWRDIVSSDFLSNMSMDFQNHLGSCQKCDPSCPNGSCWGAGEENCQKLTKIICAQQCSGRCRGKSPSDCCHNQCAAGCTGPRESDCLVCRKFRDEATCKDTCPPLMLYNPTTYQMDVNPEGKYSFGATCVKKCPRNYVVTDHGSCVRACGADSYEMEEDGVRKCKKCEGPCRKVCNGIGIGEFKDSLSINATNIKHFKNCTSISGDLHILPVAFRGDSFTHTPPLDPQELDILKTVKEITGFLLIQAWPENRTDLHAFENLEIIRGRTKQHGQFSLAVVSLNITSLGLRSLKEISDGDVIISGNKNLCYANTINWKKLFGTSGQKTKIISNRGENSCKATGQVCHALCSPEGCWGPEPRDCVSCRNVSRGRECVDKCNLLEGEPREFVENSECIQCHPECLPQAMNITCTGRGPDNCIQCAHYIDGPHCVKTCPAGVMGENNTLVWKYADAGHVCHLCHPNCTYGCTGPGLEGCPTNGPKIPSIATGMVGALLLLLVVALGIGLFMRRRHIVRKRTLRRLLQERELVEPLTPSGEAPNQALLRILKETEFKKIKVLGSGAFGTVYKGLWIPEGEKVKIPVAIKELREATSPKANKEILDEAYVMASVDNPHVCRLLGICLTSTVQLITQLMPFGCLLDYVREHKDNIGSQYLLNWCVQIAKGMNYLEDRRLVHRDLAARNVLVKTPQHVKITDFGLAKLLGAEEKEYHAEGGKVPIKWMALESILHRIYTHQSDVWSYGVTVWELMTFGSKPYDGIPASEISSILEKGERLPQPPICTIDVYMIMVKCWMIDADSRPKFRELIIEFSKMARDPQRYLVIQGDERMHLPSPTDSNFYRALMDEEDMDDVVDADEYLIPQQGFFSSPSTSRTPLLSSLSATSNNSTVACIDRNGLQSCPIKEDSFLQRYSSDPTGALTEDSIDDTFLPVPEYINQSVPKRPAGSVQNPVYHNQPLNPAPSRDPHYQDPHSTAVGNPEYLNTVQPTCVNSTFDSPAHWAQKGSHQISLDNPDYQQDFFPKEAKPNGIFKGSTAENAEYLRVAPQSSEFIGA
Follistatin-related protein 3 (Homo sapiens), sequence (O95633 whole entry, looked up): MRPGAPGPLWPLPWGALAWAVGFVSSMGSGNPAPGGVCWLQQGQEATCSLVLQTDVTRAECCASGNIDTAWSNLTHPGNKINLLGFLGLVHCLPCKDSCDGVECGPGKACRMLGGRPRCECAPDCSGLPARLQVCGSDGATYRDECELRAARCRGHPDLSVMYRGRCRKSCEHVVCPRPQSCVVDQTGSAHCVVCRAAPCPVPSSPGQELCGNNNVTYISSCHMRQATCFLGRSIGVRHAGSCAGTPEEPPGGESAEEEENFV
Neurogenic locus notch homolog protein 3 (Homo sapiens), sequence (Q9UM47 whole entry, looked up): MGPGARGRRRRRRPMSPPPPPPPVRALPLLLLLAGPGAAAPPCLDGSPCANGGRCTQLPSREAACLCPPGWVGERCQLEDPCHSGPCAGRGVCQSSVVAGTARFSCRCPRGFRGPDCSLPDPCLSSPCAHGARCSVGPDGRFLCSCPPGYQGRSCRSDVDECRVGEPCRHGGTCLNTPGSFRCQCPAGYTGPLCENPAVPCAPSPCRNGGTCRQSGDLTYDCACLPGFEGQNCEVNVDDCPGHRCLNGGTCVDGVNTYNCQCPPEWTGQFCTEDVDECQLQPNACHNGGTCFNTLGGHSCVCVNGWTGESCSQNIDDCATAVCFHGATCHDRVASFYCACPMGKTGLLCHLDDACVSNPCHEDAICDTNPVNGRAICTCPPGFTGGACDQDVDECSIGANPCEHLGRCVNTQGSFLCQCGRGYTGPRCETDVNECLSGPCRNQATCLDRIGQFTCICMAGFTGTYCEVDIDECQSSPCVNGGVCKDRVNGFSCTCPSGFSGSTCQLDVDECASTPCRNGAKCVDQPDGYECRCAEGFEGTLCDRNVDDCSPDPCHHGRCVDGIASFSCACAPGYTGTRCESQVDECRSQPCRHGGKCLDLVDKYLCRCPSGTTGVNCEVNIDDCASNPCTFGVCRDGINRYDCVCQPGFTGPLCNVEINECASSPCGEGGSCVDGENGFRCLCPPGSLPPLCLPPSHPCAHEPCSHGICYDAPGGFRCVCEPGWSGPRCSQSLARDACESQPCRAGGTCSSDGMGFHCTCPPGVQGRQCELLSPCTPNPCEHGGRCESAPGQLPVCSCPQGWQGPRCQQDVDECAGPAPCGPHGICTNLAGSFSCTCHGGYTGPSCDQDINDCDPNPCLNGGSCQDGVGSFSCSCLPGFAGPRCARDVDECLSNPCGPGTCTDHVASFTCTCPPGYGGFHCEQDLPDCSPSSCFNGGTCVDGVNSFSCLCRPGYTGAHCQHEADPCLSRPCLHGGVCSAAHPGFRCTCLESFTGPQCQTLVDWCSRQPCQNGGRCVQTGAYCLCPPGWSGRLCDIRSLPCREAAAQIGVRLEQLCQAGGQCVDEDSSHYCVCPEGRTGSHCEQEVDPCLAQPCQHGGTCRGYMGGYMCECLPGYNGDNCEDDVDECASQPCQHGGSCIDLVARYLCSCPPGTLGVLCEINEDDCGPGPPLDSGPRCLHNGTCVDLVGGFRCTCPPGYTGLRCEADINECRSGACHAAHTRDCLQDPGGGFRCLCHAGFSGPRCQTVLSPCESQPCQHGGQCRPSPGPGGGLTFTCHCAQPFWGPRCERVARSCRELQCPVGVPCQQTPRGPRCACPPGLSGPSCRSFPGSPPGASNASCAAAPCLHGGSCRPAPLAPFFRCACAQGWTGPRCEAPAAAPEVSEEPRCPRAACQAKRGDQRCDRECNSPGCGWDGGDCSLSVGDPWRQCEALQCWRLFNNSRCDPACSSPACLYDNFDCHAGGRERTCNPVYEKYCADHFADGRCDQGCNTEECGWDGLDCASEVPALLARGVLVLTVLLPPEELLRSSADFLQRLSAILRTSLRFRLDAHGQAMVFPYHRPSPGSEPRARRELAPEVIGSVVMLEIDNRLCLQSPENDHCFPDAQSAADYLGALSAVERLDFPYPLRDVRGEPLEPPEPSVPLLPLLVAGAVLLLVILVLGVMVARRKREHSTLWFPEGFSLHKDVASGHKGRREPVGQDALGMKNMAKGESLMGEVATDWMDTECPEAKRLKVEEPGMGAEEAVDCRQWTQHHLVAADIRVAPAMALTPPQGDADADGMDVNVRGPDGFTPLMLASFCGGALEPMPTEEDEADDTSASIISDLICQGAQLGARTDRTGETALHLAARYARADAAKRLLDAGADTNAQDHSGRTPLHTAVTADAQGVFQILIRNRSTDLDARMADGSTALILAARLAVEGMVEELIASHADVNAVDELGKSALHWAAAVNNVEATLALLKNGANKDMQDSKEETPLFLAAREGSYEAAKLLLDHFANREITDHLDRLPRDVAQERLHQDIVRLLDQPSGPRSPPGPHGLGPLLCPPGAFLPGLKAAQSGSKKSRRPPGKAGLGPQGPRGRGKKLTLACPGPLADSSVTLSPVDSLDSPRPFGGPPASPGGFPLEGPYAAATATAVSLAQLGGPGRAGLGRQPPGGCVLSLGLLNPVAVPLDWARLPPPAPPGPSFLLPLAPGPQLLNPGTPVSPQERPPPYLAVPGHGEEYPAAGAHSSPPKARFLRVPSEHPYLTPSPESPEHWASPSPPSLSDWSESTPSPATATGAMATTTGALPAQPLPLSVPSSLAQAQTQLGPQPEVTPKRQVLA
Torsin-1A-interacting protein 2 (Homo sapiens), sequence (Q8NFQ8 whole entry, looked up): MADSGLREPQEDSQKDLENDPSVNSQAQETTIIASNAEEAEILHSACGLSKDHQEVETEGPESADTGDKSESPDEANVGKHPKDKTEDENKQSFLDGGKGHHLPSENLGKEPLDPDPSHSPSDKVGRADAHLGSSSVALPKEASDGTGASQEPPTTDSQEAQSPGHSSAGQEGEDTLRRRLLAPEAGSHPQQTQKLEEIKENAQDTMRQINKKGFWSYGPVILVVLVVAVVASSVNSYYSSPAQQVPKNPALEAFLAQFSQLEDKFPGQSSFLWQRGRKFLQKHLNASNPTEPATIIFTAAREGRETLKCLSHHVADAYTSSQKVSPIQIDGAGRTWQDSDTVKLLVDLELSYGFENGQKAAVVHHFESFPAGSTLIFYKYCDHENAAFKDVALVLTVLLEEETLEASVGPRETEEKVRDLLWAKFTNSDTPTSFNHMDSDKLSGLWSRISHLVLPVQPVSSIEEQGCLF
Dickkopf-related protein 1 (Homo sapiens), sequence (O94907 whole entry, looked up): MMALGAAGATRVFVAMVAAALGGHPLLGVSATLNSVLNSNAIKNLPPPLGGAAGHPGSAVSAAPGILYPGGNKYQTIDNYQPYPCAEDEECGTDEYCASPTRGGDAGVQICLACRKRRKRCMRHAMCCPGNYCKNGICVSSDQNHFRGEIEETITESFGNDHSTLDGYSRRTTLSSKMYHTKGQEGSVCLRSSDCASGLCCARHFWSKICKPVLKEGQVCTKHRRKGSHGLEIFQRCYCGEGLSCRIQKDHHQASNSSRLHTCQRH

Consider `COc1ccc([Si](C)(C)[C@@H]2[C@@H](CC(=O)N(CCO)Cc3ccccc3)O[C@]3(C(=O)N(Cc4ccc(N5CCC5=O)cc4)c4ccccc43)[C@H]2C)cc1`, for which the composite z-score in [1] was -0.0625; in assay [5], 0.628; in assay [7], 0.536; in [8] it was 0.343; in assay [9], -0.0568; in assay [10], -0.199. The composite z-score is 1.41 in [11]; -0.26 in [12]; 0.618 in [13]; 0.0525 in assay [15]; -0.808 in [16]; 0.359 in assay [17]. Also, the composite z-score worked out at 0.953 in assay [18], 0.919 in assay [19] and 0.0242 in assay [20]. Further, the z-score in assay [2] is 0.127 (inactive); in assay [3], -0.246 (inactive); in assay [4] it was 1.87 (inactive); in [6], 1.31 (inactive); in [14], -1.9 (inactive).
Turning to `C=CCNC(=O)[C@H]1[C@@H]2C(=O)O[C@@H](c3ccccc3)[C@@H](c3ccccc3)N2[C@@H](c2ccc(O)cc2)[C@]12C(=O)Nc1ccc(C#CC3=CCCCC3)cc12`, the composite z-score is 1.42 in assay [1]; 1.54 in [5]; 0.384 in assay [7]; 1 in [8]; 0.758 in assay [9]; -0.17 in [10]. Moreover, the composite z-score in [11] amounted to 1.14; in [12], 0.593; in [13], 0.662; in [15], 0.703; in assay [16], 1.13; in assay [17], 0.859. Further, the figures for the composite z-score in [18], in assay [19] and in assay [20] were 0.696, 0.909 and 1.31, respectively. The z-score was 1.51 (inactive) in assay [2]; 0.614 (inactive) in assay [3]; 1.98 (inactive) in [4]; -0.197 (inactive) in [6]; 0.622 (inactive) in assay [14].
For `CC1CC/C=C\[C@H]2OC34C=CCN(c5ccc(Cl)cc5)C(=O)[C@H]3N(CCCO)C(=O)[C@]4(C)C2C(=O)O1` (stereo not given in full), the composite z-score in assay [1] was -1.33; in assay [5], -0.265; in [7] it was -0.154; in [8], -0.774; in assay [9], -0.105; in assay [10], -0.151. Moreover, the composite z-score in assay [11] was 0.312; in [12], -0.0782; in assay [13] it was 0.717; in assay [15], -1.32; in [16], -1.28; in [17], -1.1. Besides, the figures for the composite z-score in assay [18], in assay [19] and in assay [20] were -0.949, -1.42 and 0.596, respectively. In addition, the z-score in assay [2] was 0.0887 (inactive); in assay [3], -0.117 (inactive); in assay [4], 1.13 (inactive); in [6], -0.643 (inactive); in assay [14], 0.453 (inactive).
On to `CC(C)CNC(=O)[C@@H]1c2ccccc2C(=O)N(Cc2ccccc2Cl)[C@H]1c1ccc(CO)cc1`, for which the composite z-score in assay [1] was -0.469; in assay [5], 3.09; in assay [7], 0.0529; in assay [8], -1.04; in assay [9], -1.08; in assay [10], -0.239. In addition, the composite z-score in [11] was 1.29; in assay [12] it was 0.495; in [13], 0.959; in [15], -0.765; in assay [16], 0.729; in [17], -0.519. Besides, the composite z-score in assay [18] was -0.644; in assay [19] it was -1.17; in [20], -0.114. The z-score in [2] was -0.691 (inactive); in [3], -0.354 (inactive); in assay [4], -0.332 (inactive); in assay [6], 0.534 (inactive); in assay [14], 0.587 (inactive).
As to `CN1C(=O)C2C=CC(C(O)c3ccc(-c4ccccc4)s3)N(Nc3ccccc3)C2C1=O` (stereo not given), the composite z-score was 0.932 in assay [1]; 2.91 in [5]; 0.182 in assay [7]; -0.399 in assay [8]; 1.11 in assay [9]; -0.0043 in assay [10]. The composite z-score came to 1.27 in [11]; 0.644 in [12]; 1.1 in [13]; 0.737 in assay [15]; 0.703 in assay [16]; 0.138 in assay [17]. Besides, the composite z-score in assay [18] is 0.898; in assay [19], -0.0947; in [20], 1.23. Moreover, the z-score in assay [2] is -1.29 (inactive); in assay [3] it was 0.447 (inactive); in assay [4], 0.164 (inactive); in assay [6] it was -0.576 (inactive); in [14] it was 1.43 (inactive).
